# In PubChem BioAssay (NCI):
# Compounds without any hit were thinned out: in the full panel of roughly 79,000, 15% have a hit. Values without a mark were called inactive. Activity calls are given as the source filed them. Rule as the data show it: active = growth inhibition above about 70%; inactive = the rest.
# Columns and labels:
# [1] = NCI Yeast Anticancer Drug Screen. Data for the rad50 strain (AID 155);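 also: 0% = growth of vehicle-only cultures of the same strain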; conditions: S. cerevisiae rad50 strain growth inhibition, active compounds read high
# Method in brief: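 Yeast carrying a defined DNA repair defect were exposed to test compounds, and growth was compared with vehicle-treated controls to give percent inhibition.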
# [2] = NCI Yeast Anticancer Drug Screen. Data for the mec2-1 strain (AID 157); conditions: S. cerevisiae mec2-1 strain, active compounds read high
# Method in brief: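 Test agents were screened against the mec2-1 yeast strain, with defined DNA repair or cell cycle alteration. Growth was scored as inhibition against vehicle-only controls.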
# [3] = NCI Yeast Anticancer Drug Screen. Data for the sgs1 mgt1 strain (AID 161);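 also: 0% = growth of cultures given vehicle only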; conditions: S. cerevisiae sgs1 mgt1 strain, active compounds read high
# Method in brief: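 Test agents were incubated with a DNA-repair-mutant yeast strain. Growth was then read and compared against vehicle-treated controls.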
# [4] = NCI Yeast Anticancer Drug Screen. Data for the cln2 rad14 strain (AID 165);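 also: 0% = growth equal to vehicle treated cultures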; conditions: S. cerevisiae cln2 rad14 strain, active compounds read high
# Method in brief: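 Growth of compound-exposed yeast (cln2 rad14 genotype) measured and expressed as inhibition relative to vehicle.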
# [5] = NCI Yeast Anticancer Drug Screen. Data for the bub3 strain (AID 167); conditions: S. cerevisiae bub3 mutant strain, active compounds read high
# Method in brief: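 Compounds were applied to a genetically altered yeast strain carrying a cell-cycle control defect. Growth inhibition was scored against vehicle-treated controls.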
# [6] = NCI Yeast Anticancer Drug Screen. Data for the mlh1 rad18 strain (AID 175); conditions: S. cerevisiae mlh1 rad18 strain growth inhibition, active compounds read high
# Method in brief: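 In this whole-cell yeast screen, a strain with altered DNA damage repair is challenged with compound, and its growth is measured against matched vehicle-treated controls.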
# [7] = at 5.0 µM (retest, dose inferred, filed as 0.5)
# [8] = at 50.0 µM (retest, dose inferred, filed as 5.0)
Structure (SMILES),"growth inhibition [1, 7]","growth inhibition [1, 8]",growth inhibition ([1]; at 50.0 µM),"growth inhibition [2, 7]","growth inhibition [2, 8]",growth inhibition ([2]; at 50.0 µM),"growth inhibition [3, 7] [%]","growth inhibition [3, 8]",growth inhibition ([3]; at 50.0 µM),"growth inhibition [4, 7]","growth inhibition [4, 8]",growth inhibition ([4]; at 50.0 µM),"growth inhibition [5, 7]","growth inhibition [5, 8]",growth inhibition ([5]; at 50.0 µM),"growth inhibition [6, 7]","growth inhibition [6, 8]",growth inhibition ([6]; at 50.0 µM)
Cc1ccc(Cc2n[nH]c(=O)n2N2C(=O)c3ccccc3C2=O)cc1,18%,16%,-24.8%,9%,14%,-37.2%,9,9%,-33.4%,9%,17%,-5.1%,18%,13%,-25.1%,13%,12%,-38.2%
O/N=C1\c2ccccc2-c2ccc(Cl)cc21,6%,35%,60.5%,-5%,34%,50.5%,3,60%,87.4% (active),-4%,27%,41.4%,-4%,28%,74.3% (active),8%,36%,79% (active)
C/C(=N/NC(N)=O)C1CC(CCC2([N+](=O)[O-])CCC(C)(O)C(/C(C)=N\NC(N)=O)C2)([N+](=O)[O-])CCC1(C)O (configuration not stated),5%,-5%,10.6%,4%,0%,14.1%,3,-1%,-6.4%,5%,-7%,9.6%,7%,-3%,96.7% (active),1%,3%,2.1%
CCOC(=O)Nc1cc2c(cn1)[nH]c1ccccc12,-3%,46%,-0.8%,7%,72% (active),-12.2%,-1,52%,8.35%,1%,25%,-0.4%,2%,38%,3.25%,5%,86% (active),5.3%
Clc1ccc(CN2COc3c(ccc4cccnc34)C2)cc1,1%,36%,97.1% (active),-2%,65%,64.5%,-1,97% (active),99.4% (active),1%,97% (active),77.5% (active),-4%,85% (active),77.5% (active),2%,95% (active),93% (active)
O=c1[nH]cnc2nc(I)[nH]c12,1%,3%,14.8%,-9%,-3%,0.05%,-5,5%,-0.3%,1%,-7%,38.5%,-1%,-8%,30.1%,7%,-5%,6%
O=C(c1ccc(Cl)cc1)C1N=NCC1c1ccccc1 (configuration not stated),3%,33%,-2.2%,9%,52%,22.8%,4,50%,29.2%,4%,59%,12.8%,4%,85% (active),87% (active),-8%,53%,43%
O=NN(CCCl)C(=O)NCCSSCCNC(=O)N(CCCl)N=O (tested in a mixture with another compound),29%,62%,36.1%,20%,39%,38.6%,40,77% (active),59.1%,14%,29%,21.6%,30%,38%,14.2%,73% (active),96% (active),72.1% (active)
O=C1C(c2ccc(Br)cc2)=[N+]([O-])c2ccccc21,9%,94% (active),93.5% (active),12%,84% (active),87.3% (active),10,94% (active),93.8% (active),-4%,47%,85.5% (active),19%,94% (active),96.4% (active),11%,91% (active),95.8% (active)
CNC(=O)OC1/C(C)=C\C(C)C(O)C(OC)CC(C)CC2=C(OC)C(=O)C=C(C2=O)N(C)C(=O)/C(C)=C/C=C\C1OC (configuration not stated),-24%,25%,65%,-28%,70% (active),83.8% (active),-22,39%,65.8%,8%,68%,50%,9%,80% (active),73.6% (active),-3%,68%,51%
c1ccc2c(c1)ccc1c[n+]3c4ccccc4ccc3n12,62%,94% (active),73.6% (active),28%,88% (active),85.5% (active),34,82% (active),68%,57%,91% (active),87% (active),55%,93% (active),73.4% (active),56%,91% (active),83.2% (active)
CCOc1c(N=Nc2ccc(OC)cc2)c(-c2ccccc2)nn1C(N)=S,4%,36%,12.3%,-2%,34%,38%,10,73% (active),25.8%,6%,9%,3.1%,3%,71% (active),70.2% (active),0%,27%,23.9%
CC(=O)Nc1ccc(C(=O)NN2C(=O)C(Cl)C2c2cc(Br)cc(Br)c2O)cc1 (configuration not stated),20%,-5%,-18%,-6%,5%,-25.1%,-1,-7%,-23.4%,0%,12%,2%,-17%,-11%,0.85%,7%,26%,-35%
CC(C)C1=CC23CCC4C(C)(C(=O)O)CCCC4(C)C2CC1C(C(=O)O)C3C(=O)O (configuration not stated),80% (active),99% (active),98.4% (active),89% (active),99% (active),98.1% (active),52,98% (active),94.9% (active),86% (active),99% (active),98% (active),84% (active),99% (active),97.6% (active),88% (active),98% (active),96% (active)
Fc1ccc(NC(=S)SCc2ccc(Cl)c(Cl)c2)c(F)c1,13%,98% (active),98.5% (active),7%,99% (active),97.3% (active),6,98% (active),99.2% (active),-6%,97% (active),98.8% (active),11%,98% (active),99% (active),9%,95% (active),99% (active)
C/C(=N\NC(=O)c1ccc([N+](=O)[O-])cc1)c1ccccc1,8%,-5%,-2.65%,-19%,-1%,-5.45%,6,-6%,10.3%,2%,11%,-7.95%,9%,14%,38.8%,15%,26%,-7.2%
O=C(C(=O)c1ccc(Cc2ccc(C(=O)C(=O)c3ccccc3)cc2)cc1)c1ccccc1,-1%,-20%,6.45%,0%,-4%,6.4%,1,1%,-15.6%,3%,-17%,27.4%,2%,-22%,0.8%,2%,-17%,12.2%
O=[N+]([O-])c1ccc(Cl)c(C(Nc2nncs2)Nc2nncs2)c1,-2%,91% (active),49.1%,2%,70% (active),23.9%,-3,61%,61.7%,18%,84% (active),36.3%,-5%,92% (active),20.4%,-13%,84% (active),51.8%
O=C(O)C1(Cc2ccc3c(c2)CCC3)Cc2ccccc2C1,18%,18%,90.3% (active),-7%,-7%,91.9% (active),15,15%,88.5% (active),5%,5%,89% (active),-6%,-6%,90% (active),3%,3%,86.8% (active)
